# In PubChem BioAssay (EPA / NIEHS):
# Several values for one entry are separate records, joined by “and”; a condition that tells them apart may be missing. Identical values can stand only once. Inconclusive results are not listed. Where a structure was tested more than once in an assay, its records may differ in their call. Activity calls are given as the source filed them. How the source made its calls, unless noted: active means hit-call score of the fitted dose curve at least 0.9, where 1 is the maximum; inactive means score below 0.9.
# Key:
# [1] = read-out: Monokine induced gamma interferon (MIG), CXCL9 (gene 4283); assay: BSK_3C_MIG: BioMAP Diversity Plus: 3C Assay for Monokine induced gamma interferon (MIG) Biomarker Activity (AID 2283021); conditions: primary human endothelial cells (HUVEC); actives raise or lower the signal;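 on AC50: MIG protein level measured by immunoassay in the treated endothelial cultures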
# Outline: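 Read-out is ELISA detection of MIG on human umbilical vein endothelial cells, taken 24 h after dosing. Gain or loss of signal was scored relative to DMSO controls using bidirectional curve fitting.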
# [2] = molecular target: human Vitamin D Receptor (VDR), VDR (gene 7421) (UniProt P11473); assay: ATG_VDR_TRANS: Attagene TRANS-FACTORIAL HepG2 Assay for human Vitamin D Receptor (VDR) (AID 2283022; active means hit-call score of the fitted dose curve at least 0.9, where 1 is the maximum)
# Sequence of human Vitamin D Receptor (VDR), VDR (gene 7421) (P11473 whole entry, looked up, the tested form may be a part): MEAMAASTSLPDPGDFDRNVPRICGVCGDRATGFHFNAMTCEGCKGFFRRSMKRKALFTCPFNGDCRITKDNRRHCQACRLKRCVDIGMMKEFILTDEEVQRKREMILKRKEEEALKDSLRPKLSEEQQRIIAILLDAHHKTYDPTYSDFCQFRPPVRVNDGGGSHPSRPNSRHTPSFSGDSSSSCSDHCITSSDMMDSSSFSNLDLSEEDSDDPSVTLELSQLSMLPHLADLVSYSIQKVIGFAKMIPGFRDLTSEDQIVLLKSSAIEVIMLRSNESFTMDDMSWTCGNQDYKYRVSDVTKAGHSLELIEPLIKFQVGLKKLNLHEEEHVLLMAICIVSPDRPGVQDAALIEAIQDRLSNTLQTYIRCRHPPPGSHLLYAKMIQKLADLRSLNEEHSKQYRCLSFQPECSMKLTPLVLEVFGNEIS
# Outline: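 RT-PCR/capillary electrophoresis read-out of reporter mRNA induction in transiently transfected HepG2; 24 h dosing; chimeric NR-Gal4 (TRANS format); gain-of-signal fit against DMSO baseline.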
# [3] = BSK_3C_SRB: Viability Assessment in the BioMAP Diversity Plus: 3C Assay (AID 2283023); conditions: primary human endothelial cells (HUVEC);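 further: fitted both ways against DMSO so a hit may be signal rise or drop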
# Outline: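 HUVEC, 24 h post-dose; 10% TCA fix, 0.1% SRB stain, A560 nm. Bidirectional curve fit vs DMSO negative control.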
# [4] = read-out: Matrix Metallopeptidase 1 (MMP1), MMP1 (gene 4312); assay: BSK_BE3C_MMP1: BioMAP Diversity Plus: BE3C Assay for Matrix Metallopeptidase 1 (MMP1) Biomarker Activity (AID 2283024); conditions: primary human bronchial epithelial cells; actives raise or lower the signal
# Outline: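 Human bronchial epithelial cells (BE3C system) exposed to compound for 24 h; MMP1 then quantified by ELISA. Activity was fitted in both directions relative to DMSO.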
# [5] = BSK_3C_Vis: BioMAP Diversity Plus: 3C Assay for Morphology Visualization (AID 2283025); conditions: primary human endothelial cells (HUVEC);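 further: fitted both ways so gain or loss versus DMSO counts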;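 on AC50: light microscopy image of cell morphology used as background control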
# Outline: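 Chemicals were added to primary human umbilical vein endothelium, cells were incubated 24 h, and morphology was then visualized by light microscopy. Gain or loss of signal was fitted bidirectionally relative to DMSO.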
# [6] = read-out: Pselectin, SELP (gene 6403); assay: BSK_4H_Pselectin: BioMAP Diversity Plus: 4H Assay for Pselectin Biomarker Activity (AID 2283026); conditions: primary human endothelial cells (HUVEC); actives raise or lower the signal
# Outline: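 ELISA read-out of P-selectin on human umbilical vein endothelium after 24 h of dosing. Values derive from bidirectional fitting relative to DMSO. Parallel SRB protein staining flagged overt cytotoxicity.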
# [7] = BSK_4H_SRB: Viability Assessment in the BioMAP Diversity Plus: 4H Assay (AID 2283027); conditions: primary human endothelial cells (HUVEC);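 further: cells exposed to compound for 24 h before staining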;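 on AC50: curves fitted both ways versus DMSO so AC50 may be loss or gain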
# Outline: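 Human umbilical vein endothelial cells were dosed with chemical and, after 24 h, fixed with 10% TCA, stained with 0.1% sulforhodamine B, and read at 560 nm to give total protein as a cytotoxicity measure. Bidirectional fitting relative to DMSO control.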
# [8] = read-out: Thrombomodulin, THBD (gene 7056); assay: BSK_3C_Thrombomodulin: BioMAP Diversity Plus: 3C Assay for Thrombomodulin Biomarker Activity (AID 2283029); conditions: primary human endothelial cells (HUVEC); actives raise or lower the signal
# Outline: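 Read-out is ELISA of thrombomodulin on human umbilical vein endothelium 24 h after chemical dosing. Gain or loss of signal is scored relative to DMSO. Overt cytotoxicity is checked in parallel cultures by sulforhodamine B staining.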
# [9] = read-out: Urokinase-type plasminogen activator receptor (uPAR), PLAUR (gene 5329); assay: BSK_4H_uPAR: BioMAP Diversity Plus: 4H Assay for Urokinase-type plasminogen activator receptor (uPAR) Biomarker Activity (AID 2283030); conditions: primary human endothelial cells (HUVEC); actives raise or lower the signal
# Outline: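 HUVEC, 24 h post-dose; uPAR by ELISA; bidirectional fit vs DMSO baseline.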
# [10] = read-out: Vascular endothelial growth factor receptor 2 (Homo sapiens) (UniProt P35968); assay: BSK_4H_VEGFRII: BioMAP Diversity Plus: 4H Assay for Vascular endothelial growth factor receptor 2 (VEGFR2) Biomarker Activity (AID 2283031); conditions: primary human endothelial cells (HUVEC); actives raise or lower the signal;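 on AC50: cell-surface VEGFR2 protein level quantified by ELISA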
# Outline: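 HUVEC (human primary), 4H system; 24 h post-dose; VEGFRII by ELISA; bidirectional curve fit vs DMSO baseline; gain or loss of signal scored.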
# [11] = read-out: Human Leukocyte Antigen - DR isotype (HLADR), HLA-DRA (gene 3122); assay: BSK_BE3C_HLADR: BioMAP Diversity Plus: BE3C Assay for Human Leukocyte Antigen - DR isotype (HLADR) Biomarker Activity (AID 2283032); conditions: primary human bronchial epithelial cells; actives raise or lower the signal
# Outline: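 ELISA read-out of HLA-DR on human lung bronchial epithelial primary cells, measured 24 h post-dosing. Both increases and decreases were scored relative to DMSO vehicle.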
# [12] = read-out: Vascular cell adhesion molecule 1 (VCAM1), VCAM1 (gene 7412); assay: BSK_4H_VCAM1: BioMAP Diversity Plus: 4H Assay for Vascular cell adhesion molecule 1 (VCAM1) Biomarker Activity (AID 2283033); conditions: primary human endothelial cells (HUVEC); actives raise or lower the signal;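 on outcome: cell-surface VCAM-1 protein measured by ELISA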
# Outline: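 ELISA read-out of VCAM-1 on human umbilical vein endothelium 24 hours after chemical dosing; gain or loss of signal was fitted relative to DMSO, with sulforhodamine B staining of parallel cultures flagging overt cytotoxicity.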
# [13] = read-out: Interferon-gamma inducible Protein 10 (IP10), CXCL10 (gene 3627); assay: BSK_BE3C_IP10: BioMAP Diversity Plus: BE3C Assay for Interferon-gamma inducible Protein 10 (IP10) Biomarker Activity (AID 2283034); conditions: primary human bronchial epithelial cells; actives raise or lower the signal
# Outline: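 Chemical is dosed onto human lung bronchial epithelial primary cells, cultures are incubated 24 h, and IP-10 is then quantified by ELISA. Gain or loss of signal is fitted in both directions relative to DMSO.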
# [14] = read-out: Monokine induced gamma interferon (MIG), CXCL9 (gene 4283); assay: BSK_BE3C_MIG: BioMAP Diversity Plus: BE3C Assay for Monokine induced gamma interferon (MIG) Biomarker Activity (AID 2283035); conditions: primary human bronchial epithelial cells; actives raise or lower the signal;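 on outcome: MIG protein measured by ELISA in BE3C cultures after 24 h of dosing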
# Outline: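 ELISA read-out of MIG in human lung bronchial epithelial primary cultures, 24 h post-dosing. Bidirectional curve fit vs DMSO baseline.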
# [15] = read-out: Transforming growth factor beta 1 (TGFb1), TGFB1 (gene 7040); assay: BSK_BE3C_TGFb1: BioMAP Diversity Plus: BE3C Assay for Transforming growth factor beta 1 (TGFb1) Biomarker Activity (AID 2283036;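 on outcome: TGF-b1 protein level measured by ELISA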); conditions: primary human bronchial epithelial cells; actives raise or lower the signal
# Outline: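 Primary human lung bronchial epithelial cells; compound exposure 24 h; TGF-b1 by ELISA; bidirectional fit, DMSO baseline. Parallel SRB total-protein staining for cytotoxicity.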
# [16] = read-out: Plasminogen activator inhibitor-1 (PAI1), SERPINE1 (gene 5054); assay: BSK_BE3C_PAI1: BioMAP Diversity Plus: BE3C Assay for Plasminogen activator inhibitor-1 (PAI1) Biomarker Activity (AID 2283037); conditions: primary human bronchial epithelial cells; actives raise or lower the signal
# Outline: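 Primary human lung bronchial epithelial cells; chemical dosing; 24 h; PAI-1 measured by ELISA; bidirectional fit referenced to DMSO as negative control.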
# [17] = read-out: urokinase plasminogen activator (uPA), PLAU (gene 5328); assay: BSK_BE3C_uPA: BioMAP Diversity Plus: BE3C Assay for urokinase plasminogen activator (uPA) Biomarker Activity (AID 2283038); conditions: primary human bronchial epithelial cells; actives raise or lower the signal;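 on outcome: uPA protein level quantified by ELISA in cell cultures; uPA read one day after compound addition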
# Outline: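 ELISA read-out of uPA in human lung primary bronchial epithelial cultures, 24 h post-dosing. Gain or loss of signal fitted bidirectionally relative to DMSO baseline; cytotoxicity checked in parallel cultures via SRB total protein stain.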
# [18] = read-out: Urokinase-type plasminogen activator receptor (uPAR), PLAUR (gene 5329); assay: BSK_BE3C_uPAR: BioMAP Diversity Plus: BE3C Assay for Urokinase-type plasminogen activator receptor (uPAR) Biomarker Activity (AID 2283039); conditions: primary human bronchial epithelial cells; actives raise or lower the signal;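 on outcome: uPAR protein level measured by ELISA on the cells; cells exposed to compound for one day before measurement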
# Outline: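 Human bronchial epithelial primary cells; chemical exposure 24 h; uPAR by ELISA; bidirectional fit vs DMSO control.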
# [19] = read-out: Interleukin-6 (IL6), IL6 (gene 3569); assay: BSK_CASM3C_IL6: BioMAP Diversity Plus: CASM3C Assay for Interleukin-6 (IL6) Biomarker Activity for (AID 2283040); conditions: primary human coronary artery smooth muscle cells; actives raise or lower the signal
# [20] = BSK_BE3C_SRB: Viability Assessment in the BioMAP Diversity Plus: BE3C Assay (AID 2283028); conditions: primary human bronchial epithelial cells
# Outline: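 Primary human bronchial epithelium; chemical dosing, 24 h; 10% TCA fix, 0.1% SRB stain, A560; bidirectional fit vs DMSO baseline.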
smiles,measurement,setting,value
O=C(O)C(F)(F)C(F)(F)C(F)(F)C(F)(F)C(F)(F)C(F)(F)C(F)(F)C(F)(F)C(F)(F)C(F)(F)F,AC50,[1],35.3 µM (active)
same,outcome,[1],inactive
same,outcome,[2],inactive
same,AC50,[3],29.4 µM (active)
same,outcome,[3],inactive
same,AC50,[4],29.3 µM (active) and 5.53 µM (active) and 5.54 µM (active)
same,AC50,[5],37.8 µM (active)
same,AC50,[6],31 µM (active)
same,outcome,[6],inactive
same,AC50,[7],31.8 µM (active)
same,outcome,[7],inactive
same,AC50,[8],5.29 µM (active)
same,outcome,[8],inactive
same,AC50,[9],32.1 µM (active)
same,outcome,[9],inactive
same,outcome,[10],inactive
same,AC50,[11],9.29 µM (active) and 4.71 µM (active) and 4.92 µM (active)
same,AC50,[12],33.2 µM (active)
same,outcome,[12],inactive
same,AC50,[13],8.5 µM (active) and 2.27 µM (active) and 2.29 µM (active)
same,AC50,[14],13.8 µM (active) and 5.09 µM (active) and 5.56 µM (active)
same,AC50,[15],8.28 µM (active)
same,AC50,[16],12.3 µM (active) and 2.33 µM (active) and 1.73 µM (active)
same,AC50,[17],11.6 µM (active) and 6.21 µM (active) and 5.27 µM (active)
same,AC50,[18],26 µM (active) and 5.6 µM (active) and 5.59 µM (active)
same,outcome,[19],inactive
CC(C)(OO)c1ccccc1,outcome,[1],inactive
same,outcome,[2],inactive
same,outcome,[3],inactive
same,outcome,[4],inactive
same,outcome,[5],inactive
same,outcome,[6],inactive
same,outcome,[7],inactive
same,outcome,[8],inactive
same,outcome,[9],inactive
same,outcome,[10],inactive
same,outcome,[11],inactive
same,outcome,[12],inactive
same,outcome,[13],inactive
same,outcome,[14],inactive
same,outcome,[15],inactive
same,outcome,[16],inactive
same,outcome,[17],inactive
same,outcome,[18],inactive
same,outcome,[19],inactive
C=CC(=O)OCCCCCC(C)C,outcome,[1],inactive
same,outcome,[2],inactive
same,outcome,[3],inactive
same,outcome,[4],inactive
same,outcome,[5],inactive
same,outcome,[6],inactive
same,outcome,[7],inactive
same,outcome,[20],inactive
same,outcome,[8],inactive
same,outcome,[9],inactive
same,outcome,[10],inactive
same,outcome,[11],inactive
same,outcome,[12],inactive
same,outcome,[13],inactive
same,outcome,[14],inactive
same,outcome,[15],inactive
same,outcome,[16],inactive
same,outcome,[17],inactive
same,outcome,[18],inactive
same,outcome,[19],inactive
Nc1ccc(-c2ccc(N)c(Cl)c2)cc1Cl,outcome,[1],inactive
same,outcome,[2],inactive
same,AC50,[3],2.21 µM (active)
same,outcome,[4],inactive
same,AC50,[5],13.7 µM (active)
same,outcome,[6],inactive
same,AC50,[7],2.76 µM (active)
same,outcome,[20],inactive
same,outcome,[8],inactive
same,AC50,[9],10.6 µM (active)
same,outcome,[10],inactive
same,outcome,[11],inactive
same,AC50,[12],9.55 µM (active)
same,outcome,[13],inactive
same,outcome,[14],inactive
same,outcome,[15],inactive
same,outcome,[16],inactive
same,outcome,[17],inactive
same,outcome,[18],inactive
same,outcome,[19],inactive
O=C(Nc1ccc2[nH]ccc2c1)c1cc2cc(F)ccc2n1Cc1cccc(F)c1,AC50,[1],10.4 µM (active)
same,outcome,[2],inactive
same,AC50,[3],8.66 µM (active)
same,AC50,[4],9.72 µM (active)
same,AC50,[5],12.8 µM (active)
same,AC50,[6],7.85 µM (active)
same,AC50,[7],10 µM (active)
same,outcome,[8],inactive
same,AC50,[9],9.25 µM (active)
same,AC50,[10],8.6 µM (active)
same,AC50,[11],5.82 µM (active)
same,AC50,[12],8.66 µM (active)
same,AC50,[13],8.41 µM (active)
same,AC50,[14],8.22 µM (active)
same,outcome,[15],inactive
same,AC50,[16],5.51 µM (active)
same,outcome,[17],inactive
same,AC50,[18],6.74 µM (active)
same,AC50,[19],33.5 µM (active)
